Values joined by “and” are separate entries in the source; they are usually repeats but may differ in a detail not shown here. Equal entries are not always repeated. Inconclusive results are not listed. Active and inactive are the calls of the source. Unless noted, calls follow the shape of the dose curve; as a rule, active = well fitted curve in the direction sought with a large enough effect in the repeat runs; inconclusive = weak or mixed curves; inactive = no such curve, though single readings can be large; an effect the other way counts as inactive or inconclusive.

Here are results for 18 molecules from PubChem BioAssay (NCATS).

Experiment [1] has as its target Cytochrome P450 2D6 (Homo sapiens) (UniProt P10635). The experiment in a line: Cytochrome P450 family 2 subfamily D member 6 (CYP2D6) small molecule antagonists: luciferase biochemical (cell-free) qHTS assay (AID 1645840). Also: potency is read from the fitted curve at half-maximal effect; nearly all actives have a fitted effect of over 55% in size. In a few lines:
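P450-Glo CYP2D6 system: proluciferin substrate converted by enzyme to luciferin, read by luminescence proportional to activity. Enzyme-substrate mix with compound 10 min at room temperature, then NADPH regeneration 1 h before detection reagent.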

The nature of experiment [2]: Primary qHTS for inhibitors of nuclear receptor binding SET domain protein 2 (NSD2) in an isogenic RCH-ACV NSD2 p.E1099K mutant (9B) (AID 1645876; active = well fitted curve in the direction sought with a large enough effect; an effect the other way counts as inactive or inconclusive; also: nearly all actives have a fitted effect of over 70% in size; also: potency is read from the fitted curve at half-maximal effect).
Experiment [3] can be described thus: Primary qHTS for inhibitors of nuclear receptor binding SET domain protein 2 (NSD2) in an RCH-ACV wild type WT cells (2C) (AID 1645877; active = well fitted curve in the direction sought with a large enough effect; an effect the other way counts as inactive or inconclusive; also: nearly all actives have a fitted effect of over 70% in size; also: potency is read from the fitted curve at half-maximal effect).
Experiment [4] concerns the target Cytochrome P450 2C9 (Homo sapiens) (UniProt P11712). The experiment in a line: Cytochrome P450 family 2 subfamily C member 9 (CYP2C9) small molecule antagonists: luciferase biochemical (cell-free) qHTS assay (AID 1645842). Also: nearly all actives have a fitted effect of over 55% in size. Also: potency is read from the fitted curve at half-maximal effect. Put shortly:
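P450-Glo CYP2C9 system: proluciferin substrate with enzyme in mix containing 0.4% BSA, 10 min at room temperature, then NADPH regeneration solution added and incubated 1 h at 37C. Detection reagent stopped reaction; luminescence read after 20 min as RLU.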

Experiment [5] has as its target Cytochrome P450 3A4 (Homo sapiens) (UniProt P08684). The experiment in a line: Cytochrome P450 family 3 subfamily A member 4 (CYP3A4) small molecule antagonists: luciferase qHTS assay (AID 1645841). Also: nearly all actives have a fitted effect of over 45% in size. Put shortly: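 P450-Glo CYP3A4 enzyme with proluciferin substrate was preincubated with DMSO-dissolved compounds for 10 min at room temperature. NADPH regeneration solution started a 1 h reaction. Detection reagent stopped it, and luminescence was read after 20 min.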

Cytochrome P450 2D6 (Homo sapiens), sequence (P10635 whole entry, looked up): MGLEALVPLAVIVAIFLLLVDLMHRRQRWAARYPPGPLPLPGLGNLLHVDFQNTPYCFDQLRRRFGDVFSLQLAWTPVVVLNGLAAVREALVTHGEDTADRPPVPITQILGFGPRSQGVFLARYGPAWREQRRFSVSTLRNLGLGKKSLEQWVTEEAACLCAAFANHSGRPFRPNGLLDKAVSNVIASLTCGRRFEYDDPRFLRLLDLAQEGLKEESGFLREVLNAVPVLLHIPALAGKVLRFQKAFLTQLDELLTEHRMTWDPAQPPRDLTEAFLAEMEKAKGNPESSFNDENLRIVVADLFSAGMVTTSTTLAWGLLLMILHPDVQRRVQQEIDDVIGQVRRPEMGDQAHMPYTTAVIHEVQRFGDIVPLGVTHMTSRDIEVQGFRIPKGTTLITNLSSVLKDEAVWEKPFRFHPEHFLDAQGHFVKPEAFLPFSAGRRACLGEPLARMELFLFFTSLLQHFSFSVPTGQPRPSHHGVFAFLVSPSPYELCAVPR
Cytochrome P450 2C9 (Homo sapiens), sequence (P11712 whole entry, looked up): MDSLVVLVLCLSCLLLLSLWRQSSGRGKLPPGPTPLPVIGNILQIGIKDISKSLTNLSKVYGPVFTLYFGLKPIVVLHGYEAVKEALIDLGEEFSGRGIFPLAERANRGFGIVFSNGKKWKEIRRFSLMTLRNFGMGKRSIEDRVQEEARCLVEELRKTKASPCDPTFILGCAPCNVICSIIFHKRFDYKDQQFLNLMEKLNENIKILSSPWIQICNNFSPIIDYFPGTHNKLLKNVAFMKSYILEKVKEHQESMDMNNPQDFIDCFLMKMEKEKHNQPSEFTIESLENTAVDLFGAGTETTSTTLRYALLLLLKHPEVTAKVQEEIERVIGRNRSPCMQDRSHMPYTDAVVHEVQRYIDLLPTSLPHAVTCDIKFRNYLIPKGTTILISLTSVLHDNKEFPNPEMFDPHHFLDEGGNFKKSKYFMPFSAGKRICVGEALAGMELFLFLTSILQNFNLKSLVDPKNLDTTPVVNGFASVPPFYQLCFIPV
Cytochrome P450 3A4 (Homo sapiens), sequence (P08684 whole entry, looked up): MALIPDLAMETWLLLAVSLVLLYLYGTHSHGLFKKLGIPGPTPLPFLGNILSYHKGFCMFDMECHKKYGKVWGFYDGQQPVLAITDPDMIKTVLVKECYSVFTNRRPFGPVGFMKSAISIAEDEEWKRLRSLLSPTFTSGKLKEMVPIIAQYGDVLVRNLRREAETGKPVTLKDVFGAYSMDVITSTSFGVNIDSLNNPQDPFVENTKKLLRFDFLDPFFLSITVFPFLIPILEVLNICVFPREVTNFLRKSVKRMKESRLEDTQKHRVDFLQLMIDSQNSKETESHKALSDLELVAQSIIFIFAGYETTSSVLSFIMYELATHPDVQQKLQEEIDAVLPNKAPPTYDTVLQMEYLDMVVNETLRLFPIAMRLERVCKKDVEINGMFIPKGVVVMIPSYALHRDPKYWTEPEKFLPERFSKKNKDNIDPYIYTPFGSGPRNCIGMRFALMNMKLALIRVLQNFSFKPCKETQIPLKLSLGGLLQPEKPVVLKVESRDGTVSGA

As to `Cc1nc2ccc(-n3ncc(C(=O)c4cc5ccccc5[nH]4)c3N)cc2[nH]1`, the Potency in experiment [1] was 23.9 µM (active); in experiment [2], 3.25 µM (active) and 2.63 µM (active); in experiment [3], 7.28 µM (active) and 4.17 µM (active).

`COc1ccccc1OCCN1CC(COc2cccc3[nH]c4ccccc4c23)OCC1=O` (centres undefined): in experiment [4], the Potency was 0.849 µM (active).

In the case of `Nc1ncnc2c1c(-c1ccc(Cl)cc1)nn2-c1cccc(-c2cnnn2Cc2cccc(-c3ccccc3)c2)c1`, the Potency in experiment [4] is 0.536 µM (active).

Take `Cn1c(CO)c(-c2ccccc2)c2cc([N+](=O)[O-])ccc21`: the Potency in experiment [4] is 19 µM (active).

In the case of `Cc1cc(-c2nc(-c3ccc(OC(F)(F)F)cc3)no2)nn1Cc1ccnc(N2CCN(C3CC3)CC2)c1`, the Potency in experiment [4] is 6.01 µM (active).

With `O=C(NCc1ccccc1)c1ccc2c(=O)n(-c3cccc(C(F)(F)F)c3)c(=S)[nH]c2c1`, the Potency result in experiment [5] and in experiment [2] was “inactive” each time. The Potency in experiment [4] is 10.7 µM (active).

`CCCOc1ccc(S(=O)(=O)N2CCN(CCO)CC2)cc1-c1nc2c(CCC)cn(CC)c2c(=O)[nH]1`: the Potency in experiment [4] was 5.35 µM (active).

As for `O=c1[nH]c2ccccc2n1CCN1CCN(c2cccc(C(F)(F)F)c2)CC1`, in experiment [1], the Potency was 7.56 µM (active). In addition, the Potency result in experiment [3] was “inactive”.

For the molecule `COc1ccc2c(c1O[C@H]1CCNC1)CCC2`, the Potency in experiment [1] is 16.9 µM (active). Besides, the Potency entry in experiment [2] and in experiment [3] was “inactive” each time.

On to `Cc1nc2cc(C(=O)NCc3ccccn3)nn2c(C)c1Cc1cccc(Cl)c1`, for which, in experiment [4], the Potency is 1.2 µM (active).

Regarding `O=C(Nc1ccn(Cc2ccc(O)cc2C(F)(F)F)n1)c1c(F)cccc1F`, the Potency in experiment [4] is 6.01 µM (active).

As for `COc1ccncc1C(=O)NC(=O)Nc1ccc(-c2ccccc2)c(C(F)(F)F)c1`, the Potency in experiment [1] was 19 µM (active). The Potency result in experiment [2] and in experiment [3] was “inactive” in each case.

With `Cc1ccc(-c2cn3c4c(sc3n2)CCCC4)cc1`, the Potency in experiment [4] was 16.9 µM (active).

With `c1cc(NC2CCNCC2)nc(-c2cnc3ccccn23)c1`, the Potency is 15.1 µM (active) in experiment [1], 1.15 µM (active) in experiment [2] and 1.45 µM (active) in experiment [3].

Take `COc1cc(N2CCOCC2)ccc1NC(=O)c1csc(-c2cccnc2)n1`: the Potency entry in experiment [4] is “inactive”.

Turning to `Cc1ccnc(NC(=O)C(C)c2cccc(C(=O)c3ccccc3)c2)c1` (centres undefined), the Potency in experiment [4] was 10.7 µM (active).

In the case of `O=C(NCc1ccccc1-c1ccccc1C(=O)NCCc1ccccn1)OCc1ccccc1`, in experiment [4], the Potency is 2.68 µM (active).

In the case of `O=C1COc2nccc(-c3ccccc3F)c2CN1Cc1cc(C(F)(F)F)cc(C(F)(F)F)c1`, the Potency in experiment [4] is 21.3 µM (active).
